Test results from PubChem BioAssay (Tox21).
Several values for one entry are separate records, joined by “and”; a condition that tells them apart may be missing. Equal values may be shown once. Results filed as inconclusive are left out. Activity calls are given as the source filed them. Calls follow the shape of the dose curve; as a rule, active = well fitted cell-killing curve with a large enough effect in the repeat runs; inconclusive = weak or mixed curves, or effect the other way; inactive = no such curve, though single readings can be large or run the other way.
% is scaled to controls: 0 for no effect and ±100 for the full control effect; potency is read from the fitted curve at half-maximal effect.

Assay: qHTS assay to identify small molecule antagonists of the glucocorticoid receptor (GR) signaling pathway - cell viability counter screen (AID 720693); also: nearly all actives have a fitted effect of over 55% in size
Details: GR-bla HeLa viability, CellTiter-Glo luminescence, 18 h, with 5 nM dexamethasone present; series mostly up to 58.5 µM; viability change, negative = cytotoxic: at the top concentration
Text: National Center for Advancing Translational Sciences [NCATS]
NIH Chemical Genomics Center [NCGC]
U.S. Environmental Protection Agency [EPA]
National Institutes of Environmental Health Sciences [NIEHS]
National Toxicology Program [NTP]
U.S. Food and Drug Administration [FDA]
The Glucocorticoid receptor (GR) is one of the members of the nuclear receptor family of ligand-dependent transcription factors. GR plays a critical role in carbohydrate, protein and lipid metabolisms and programmed cell death. CellSensor GR-bla HeLa cell line (Invitrogen) contains a beta-lactamase reporter gene under the control of the glucocorticoid response element stably integrated into HeLa cells, a cervical cancer cell line that expresses glucocorticoid receptor. The activation of the reporter gene under culture conditions can be detected by fluorescence intensity. This cell line has been used to screen the Tox21 10K compound library and to identify the compounds that inhibit the GR signaling. The cytotoxicity of the Tox21 compound library against the GR-bla HeLa cell line was tested in parallel by measuring the cell viability using CellTiter-Glo assay in the same wells.
Tox21 Assay Protocol Summary:
The GR-bla HeLa cells were dispensed at 1500 cells/5 ul/well in 1536-well black wall/clear bottom plates using a Multidrop Combi (ThermoFisher Scientific, Waltham, MA) dispenser. After the assay plates were incubated at a 37 C/5% CO2 incubator for 4 hours, 23 nL of compounds dissolved in DMSO, positive controls or DMSO only was transferred to the assay plate by a pintool station (Kalypsys, San Diego, CA), followed by addition of 1 uL of dexamethasone (5 nM, final concentration in the well). The plates were incubated at 37 C for 18 hours. After 1 uL of LiveBLAzerTM B/G FRET substrate was added using a Flying Reagent Dispenser (Aurora Discovery, San Diego, CA), the plates were incubated at room temperature (RT) for 2 hours, and fluorescence intensity was measured by an Envision plate reader (PerkinElmer, Shelton, CT). After measurement of bla assay, 3 ul CellTiter-Glo (Promega, Madison, WI) was added to measure the cytotoxicity and the plates were then incubated at RT for 30 min. The luminescence was measured using a ViewLux (Perkin Elmer) plate reader.
In the case of `CC(C)=C1CC[C@@H](C)CC1=O`, the “viability change, negative = cytotoxic” value is reported as -6.25% (inactive). With `Cc1c(-c2ccc(O)cc2)n(Cc2ccc(OCCN3CCCCCC3)cc2)c2ccc(O)cc12` the “viability change, negative = cytotoxic” value was -12% (inactive). With `O=C1OC(OC(=O)c2cccnc2Nc2cccc(C(F)(F)F)c2)c2ccccc21` (stereo not given) the “viability change, negative = cytotoxic” value was -0.948% (inactive). With `CCCCOc1ccc(C(=O)CCN2CCCCC2)cc1` the “viability change, negative = cytotoxic” value was -1.99% [at 27 µM] (inactive). For `C[Si](C)(C)Cl`, the “viability change, negative = cytotoxic” value was 10.4% (inactive). In the case of `Cc1ccc2ccc3cccc4ccc1c2c34`, the “viability change, negative = cytotoxic” value is reported as 14.8% (inactive). For `CN(C)c1ccc(N=NS(=O)(=O)O)cc1`, the “viability change, negative = cytotoxic” value was -28.4% (inactive). For `C[C@]12CC[C@H]3C(=CCc4cc(O)ccc43)[C@@H]1CCC2=O`, the “viability change, negative = cytotoxic” value was -21.5% (inactive). With `O=C(O)CCn1c2c(c3ccccc31)C[C@H](NS(=O)(=O)c1ccc(F)cc1)CC2` the “viability change, negative = cytotoxic” value was 1.19% (inactive). In the case of `Clc1ccccc1CN1CCc2sccc2C1`, the “viability change, negative = cytotoxic” value is reported as 1.91% (inactive). With `CNCC[C@H](Oc1cccc2ccccc12)c1cccs1` the “viability change, negative = cytotoxic” value was -4.19% (inactive). For `CCCCCCCCCC(=O)N(C)C`, the “viability change, negative = cytotoxic” value was 0.255% [at 78.9 µM] (inactive). In the case of `COc1cc(C(C)C)c2c(c1)S(=O)(=O)N(COc1cc(=O)n3cccc(OCCN4CCCCC4)c3n1)C2=O`, the “viability change, negative = cytotoxic” value is reported as 9.62% [at 27 µM] (inactive). With `CCCCCCOc1cc(C)c(O)c(C)c1C` the Potency was 49.6 µM (active). In the case of `CC=O`, the Potency is reported as 25.7 µM (active). For `Cc1cccc(Br)c1`, the “viability change, negative = cytotoxic” value was 13.6% [at 78.9 µM] (inactive). In the case of `CNC(=S)NN`, the “viability change, negative = cytotoxic” value is reported as -9.13% (inactive). In the case of `CCN=c1cc2oc3cc(NCC)c(C)cc3c(-c3ccccc3C(=O)OCC)c-2cc1C`, the Potency is reported as 21.8 µM (active) and 21.9 µM (active). With `CCN(CC)CCSC(=O)C(c1ccccc1)c1ccccc1` the “viability change, negative = cytotoxic” value was -4.78% (inactive). For `CCOC(=O)[C@@](C)(N)Cc1ccc(O)c(O)c1`, the “viability change, negative = cytotoxic” value was -1.63% [at 27 µM] (inactive). In the case of `O=C(O)CC(=O)O`, the “viability change, negative = cytotoxic” value is reported as 28.2% (inactive). With `O=S(=O)(O)CCCN1CCOCC1` the “viability change, negative = cytotoxic” value was 14.9% (inactive). In the case of `CCC(=O)OCCc1ccccc1`, the “viability change, negative = cytotoxic” value is reported as -9.03% (inactive). In the case of `COc1ccccc1OCCNCC(O)COc1cccc2[nH]c3ccccc3c12` (stereo not given), the “viability change, negative = cytotoxic” value is reported as -10.8% (inactive). With `CCCC(CC)CCCCCCCN` (stereo not given) the “viability change, negative = cytotoxic” value was 4.13% [at 78.9 µM] (inactive). In the case of `CCOC(=O)COc1ccc(C)cc1`, the “viability change, negative = cytotoxic” value is reported as 5.71% (inactive). In the case of `O=C(O)CCCCCCC(=O)O`, the “viability change, negative = cytotoxic” value is reported as 27.9% [at 78.9 µM] (inactive). With `NCCCC(O)(P(=O)(O)O)P(=O)(O)O` the “viability change, negative = cytotoxic” value was 6.39% (inactive). With `c1ccc(Sc2ccccc2)cc1` the “viability change, negative = cytotoxic” value was -0.419% (inactive). With `C(=C/c1ccccc1)/c1ccccc1` the “viability change, negative = cytotoxic” value was -3.18% [at 78.9 µM] (inactive). For `Cc1cn[nH]c1`, the “viability change, negative = cytotoxic” value was 7.17% (inactive). With `O=Cc1ccc(F)cc1` the “viability change, negative = cytotoxic” value was 2.48% (inactive). For `SCCCCCCCCS`, the “viability change, negative = cytotoxic” value was -11.9% (inactive). With `[O]=[Zr]` the “viability change, negative = cytotoxic” value was -8.69% (inactive). In the case of `COc1cc(C=C2CCC/C(=C\c3ccc(O)c(OC)c3)C2=O)ccc1O`, the Potency is reported as 23.9 µM (active). For `CO[C@H]1C=CO[C@@]2(C)Oc3c(C)c(O)c4c(O)c(cc(O)c4c3C2=O)NC(=O)/C(C)=C\C=C/[C@H](C)[C@H](O)[C@@H](C)[C@@H](O)[C@@H](C)[C@H](OC(C)=O)[C@@H]1C`, the “viability change, negative = cytotoxic” value was -0.471% (inactive). For `C=C(C)C(=O)OCCC[Si](Cl)(Cl)Cl`, the “viability change, negative = cytotoxic” value was -5.17% [at 78.9 µM] (inactive). With `Cc1oc(-c2ccccc2)nc1CCOc1ccc(C[C@H](Nc2ccccc2C(=O)c2ccccc2)C(=O)O)cc1` the Potency was 38.9 µM (active). For `CN1[C@@H]2CC[C@H]1CC(OC(=O)C(CO)c1ccccc1)C2` (stereo not given in full), the Potency was “inactive”. With `CCCCCCCCCCCCN(CCO)CCO` the Potency was 34.5 µM (active).
